PubChem BioAssay (Tox21)
Results filed as inconclusive are left out. Activity calls are given as the source filed them. Unless noted, the call rests on the fitted dose curve; in most records, active means well fitted curve in the direction sought with a large enough effect in the repeat runs; inconclusive means weak or mixed curves; inactive means no such curve, though single readings can be large; an effect the other way counts as inactive or inconclusive.

What was measured:
[1] = qHTS assay to identify small molecule that activate the aryl hydrocarbon receptor (AhR) signaling pathway - cell viability counter screen (AID 743086);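 further: HepG2 liver cells carrying the AhR DRE luciferase reporter; series mostly up to about 70 µM; nearly all actives have a fitted effect of over 45% in size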
Summary of the method: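 Cytotoxicity counter screen: CellTiter-Fluor signal (30 min, 37 C) in 4000 HepG2 cells/well carrying the DRE-luciferase reporter, following 24 h compound exposure at 37 C.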

[2] = target: Peroxisome proliferator-activated receptor gamma (Homo sapiens) (UniProt P37231); assay: qHTS assay to identify small molecule agonists of the peroxisome proliferator-activated receptor gamma (PPARg) signaling pathway (AID 743094; active means well fitted activation curve with a large enough effect in the signal ratio in the repeat runs, not every such curve was filed as active; the % refers to the signal ratio)
Summary of the method: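 Fluorescence-based beta-lactamase readout in HEK293H PPARg UAS-bla cells after 17 h compound exposure (37C) and 1 h B/G FRET substrate incubation at room temperature.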

[3] = target: Peroxisome proliferator-activated receptor gamma (Homo sapiens) (UniProt P37231); assay: qHTS assay to identify small molecule antagonists of the peroxisome proliferator-activated receptor gamma (PPARg) signaling pathway (AID 743191; calls by dose curve; further: series mostly up to about 63 µM; nearly all actives have a fitted effect of over 30% in size)
Summary of the method: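 Beta-lactamase reporter under UAS control in HEK293H PPARg-bla cells; compound treatment 17 h at 37C. Read-out: fluorescence intensity after 1 h room-temperature incubation with LiveBLAzer B/G FRET substrate.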

[4] = qHTS assay to identify small molecule antagonists of the peroxisome proliferator-activated receptor gamma (PPARg) signaling pathway - cell viability counter screen (AID 743194); further: nearly all actives have a fitted effect of over 55% in size
Summary of the method: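 Viability was measured as CellTiter-Glo luminescence in GeneBLAzer PPARg UAS-bla HEK293H cells. These cells had been exposed 17 h at 37 C to compounds together with rosiglitazone at 50 nM final, with the beta-lactamase readout taken in the same wells.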

[5] = qHTS assay for small molecule agonists of the antioxidant response element (ARE) signaling pathway (AID 743202; active means well fitted activation curve with a large enough effect in the signal ratio in the repeat runs, not every such curve was filed as active; the % refers to the signal ratio)
Summary of the method: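 After 16 hours of compound treatment at 37 C, HepG2 cells with a stably integrated ARE-driven beta-lactamase reporter were loaded 2 hours at room temperature with LiveBLAzer B/G FRET substrate and fluorescence intensity measured.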

[6] = qHTS assay for small molecule agonists of the antioxidant response element (ARE) signaling pathway - cell viability counter screen (AID 743203; calls by dose curve; further: nearly all actives have a fitted effect of over 55% in size)
Summary of the method: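 Parallel cytotoxicity read-out for the ARE-bla screen: HepG2 reporter cells, 16 hrs with compounds, then CellTiter-Glo luminescence.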

[7] = qHTS assay for small molecule activators of the heat shock response signaling pathway (AID 743210; active means well fitted activation curve with a large enough effect in the signal ratio in the repeat runs, with a control signal flat, not every such curve was filed as active; the % refers to the signal ratio; further: series mostly up to about 63 µM)
Summary of the method: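 Compound exposure lasted 5 h at 37 C in HeLa cells carrying a heat-shock-element-driven beta-lactamase reporter. Read-out: fluorescence intensity after 2.5 h room-temperature loading with LiveBLAzer B/G FRET substrate.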

[8] = qHTS assay to identify small molecule agonists of the peroxisome proliferator-activated receptor delta (PPARd) signaling pathway - cell viability counter screen (AID 743211); further: nearly all actives have a fitted effect of over 55% in size
Summary of the method: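 Read-out: CellTiter-Glo luminescence, 30 min RT, measured in the same wells as the beta-lactamase reporter. Cells: GeneBLAzer PPAR delta UAS-bla HEK293H, 3000 cells/well, compound exposure 17 h at 37C.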

[9] = target: Aryl hydrocarbon receptor (Homo sapiens) (UniProt P35869); assay: qHTS assay to identify small molecule that activate the aryl hydrocarbon receptor (AhR) signaling pathway (AID 743085);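 further: HG2L7.5c1 human HepG2 liver cells with stably integrated DRE-driven firefly reporter; series mostly up to about 70 µM; nearly all actives have a fitted effect of over 15% in size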
Summary of the method: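 Luminescence read-out: ONE-Glo reagent, 30 min at room temperature, in HG2L7.5c1 HepG2 reporter cells treated 24 h at 37C. Viability was measured beforehand by CellTiter-Fluor fluorescence after 30 min at 37C.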

[10] = qHTS assay for small molecule activators of the heat shock response signaling pathway - cell viability counter screen (AID 743209); further: nearly all actives have a fitted effect of over 50% in size
Summary of the method: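 To flag cytotoxic compounds, HSE-bla HeLa cells plated at 1500 cells/well were dosed for 5 h at 37 C, followed by the reporter FRET read and then CellTiter-Glo, with luminescence recorded 30 min after reagent addition.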

Measured: Potency

Chain of Peroxisome proliferator-activated receptor gamma (Homo sapiens) (P37231 whole entry, looked up): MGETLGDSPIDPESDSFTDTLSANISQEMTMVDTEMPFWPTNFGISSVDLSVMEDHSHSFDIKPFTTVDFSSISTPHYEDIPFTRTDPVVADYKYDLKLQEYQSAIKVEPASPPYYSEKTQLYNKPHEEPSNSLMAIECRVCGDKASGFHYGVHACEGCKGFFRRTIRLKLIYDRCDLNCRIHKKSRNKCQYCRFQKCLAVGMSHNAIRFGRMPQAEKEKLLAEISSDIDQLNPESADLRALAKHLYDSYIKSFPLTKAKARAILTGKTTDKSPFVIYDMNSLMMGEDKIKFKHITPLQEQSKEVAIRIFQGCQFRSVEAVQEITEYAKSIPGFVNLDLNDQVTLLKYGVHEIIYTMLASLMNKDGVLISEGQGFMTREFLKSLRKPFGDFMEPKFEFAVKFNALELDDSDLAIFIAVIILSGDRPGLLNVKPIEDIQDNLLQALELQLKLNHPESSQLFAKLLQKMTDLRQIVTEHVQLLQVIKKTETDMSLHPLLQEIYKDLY
Chain of Aryl hydrocarbon receptor (Homo sapiens) (P35869 whole entry, looked up): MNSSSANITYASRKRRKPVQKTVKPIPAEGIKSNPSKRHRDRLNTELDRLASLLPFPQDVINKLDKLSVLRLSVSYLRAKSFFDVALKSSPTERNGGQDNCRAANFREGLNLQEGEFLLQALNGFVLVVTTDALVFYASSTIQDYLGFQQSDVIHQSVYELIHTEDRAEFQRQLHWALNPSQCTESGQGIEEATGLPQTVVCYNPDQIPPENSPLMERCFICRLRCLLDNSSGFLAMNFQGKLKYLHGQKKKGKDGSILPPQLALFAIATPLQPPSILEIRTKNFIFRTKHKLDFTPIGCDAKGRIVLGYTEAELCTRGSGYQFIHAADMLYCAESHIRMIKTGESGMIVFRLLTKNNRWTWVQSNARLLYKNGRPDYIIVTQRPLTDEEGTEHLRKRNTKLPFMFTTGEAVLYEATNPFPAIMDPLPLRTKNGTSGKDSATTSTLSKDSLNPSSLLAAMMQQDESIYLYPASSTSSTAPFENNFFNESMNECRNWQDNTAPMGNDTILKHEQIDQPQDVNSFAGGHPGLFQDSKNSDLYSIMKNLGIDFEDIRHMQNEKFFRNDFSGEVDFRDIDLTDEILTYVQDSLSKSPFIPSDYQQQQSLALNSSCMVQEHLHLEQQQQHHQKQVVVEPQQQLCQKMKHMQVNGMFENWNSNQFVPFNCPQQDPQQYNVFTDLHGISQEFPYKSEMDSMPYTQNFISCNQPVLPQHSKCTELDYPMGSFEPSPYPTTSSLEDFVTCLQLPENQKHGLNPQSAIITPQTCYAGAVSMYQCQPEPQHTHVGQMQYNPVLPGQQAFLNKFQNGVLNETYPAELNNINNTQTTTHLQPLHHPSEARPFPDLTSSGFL

C[C@@H]1CCC[C@H](C)N1
not listed: [9] | [10]
inactive: all other assays above

C[N+]1(C)CCCC(OC(=O)C(O)(c2ccccc2)c2ccccc2)C1 (stereo unspecified)
not listed: [1] | [2] | [3]
inactive: all other assays above

COCCOC[C@H](CC1(C(=O)NC2CCC(C(=O)O)CC2)CCCC1)C(=O)Oc1ccc2c(c1)CCC2 (stereo partly specified)
not listed: [1] | [5] | [7]
inactive: all other assays above

C[N+]12CCC(CC1)C(OC(=O)C(O)(c1ccccc1)c1ccccc1)C2 (stereo unspecified)
inactive: [1] | [2] | [3] | [4] | [6] | [10]

CC1=CCC(O)(C(C)C)CC1 (stereo unspecified)
not listed: [6] | [9]
inactive: all other assays above

N[C@H](C(=O)O)[C@@H](O)c1ccc(O)c(O)c1
not listed: [1] | [5] | [10]
inactive: all other assays above

CC[C@H]1OC(=O)[C@H](C)[C@@H](O[C@H]2C[C@@](C)(OC)[C@@H](O)[C@H](C)O2)[C@H](C)[C@@H](O[C@@H]2O[C@H](C)C[C@H](N(C)C)[C@H]2O)[C@](C)(OC)C[C@@H](C)C(=O)[C@H](C)[C@@H](O)[C@]1(C)O
not listed: [9]
inactive: all other assays above

Nc1ccn([C@@H]2O[C@H](CO)[C@@H](O)[C@@H]2O)c(=O)n1
not listed: [1] | [2] | [4]
inactive: all other assays above

Clc1cc(Cl)c(Cl)nc1Cl
not listed: [9] | [10]
inactive: all other assays above

C=C[Si](OC(C)=O)(OC(C)=O)OC(C)=O
not listed: [7] | [9]
inactive: all other assays above

CC(=O)Oc1cccc(C)c1
not listed: [9]
inactive: all other assays above

CCOC(=O)OC(C)OC1=C(C(=O)Nc2ccccn2)N(C)S(=O)(=O)c2ccccc21 (stereo unspecified)
not listed: [1] | [7] | [10]
inactive: all other assays above

CC(C(=O)O)c1cccc(Oc2ccccc2)c1 (stereo unspecified)
inactive: [9] | [6] | [10] | [8]

COc1cccc(OC)c1C(=O)N[C@@H]1C(=O)N2[C@@H]1SC(C)(C)[C@@H]2C(=O)O
inactive: [9] | [2] | [4] | [6] | [8]

O=S(=O)(O)c1cccc(S(=O)(=O)O)c1
not listed: [1] | [5] | [7]
inactive: all other assays above

C[N+]1(C)[C@@H]2CC(OC(=O)[C@H](CO)c3ccccc3)C[C@H]1[C@@H]1O[C@@H]12 (stereo partly specified)
not listed: [9]
inactive: all other assays above

C1CCC2(CCCCO2)OC1
not listed: [9]
inactive: all other assays above

CCN(Cc1ccccc1)c1ccccc1
not listed: [9]
inactive: all other assays above

[K+]
inactive: [9] | [4] | [5] | [6] | [7] | [8]

COc1c(N2CCNC(C)C2)c(F)cc2c(=O)c(C(=O)O)cn(C3CC3)c12 (stereo unspecified)
not listed: [9]
inactive: all other assays above

C=CC(=O)OCCCl
not listed: [9]
inactive: all other assays above

CCCCCC(=O)OCCc1ccccc1
not listed: [5] | [9]
inactive: all other assays above

CCCC(C)C(=O)OCC (stereo unspecified)
not listed: [7] | [9]
inactive: all other assays above

CCCCS(=O)(=O)N[C@@H](Cc1ccc(OCCCCC2CCNCC2)cc1)C(=O)O
not listed: [7] | [9]
inactive: all other assays above

Nc1c2c(nc3c1CCC3)CCCC2
not listed: [7] | [9]
inactive: all other assays above

CN(C)CCN(C)CCN(C)C
not listed: [9]
inactive: all other assays above

Cc1ncc([C@@H](CCCCCCc2ccc3c(n2)NCCC3)CC(=O)O)cn1
inactive: [9] | [2] | [6] | [10] | [8]

CO/N=C(\C(=O)N[C@@H]1C(=O)N2C(C(=O)O)=C(CSc3nc(=O)c(O)nn3C)CS[C@H]12)c1csc(N)n1
not listed: [7] | [9] | [10]
inactive: all other assays above
